# Assay results published in PubChem BioAssay (Tox21).
# Values joined by “and” are separate entries in the source; they are usually repeats but may differ in a detail not shown here. Equal entries are not always repeated. Records with an inconclusive call do not appear. A call without a number means that no potency is given here. A number with no mark means an inactive call. Active and inactive are the calls of the source. Unless noted, the call rests on the fitted dose curve; in most records, active means well fitted curve in the direction sought with a large enough effect in the repeat runs; inconclusive means weak or mixed curves; inactive means no such curve, though single readings can be large; an effect the other way counts as inactive or inconclusive.
# What was measured:
# [1] = biological target: Luciferin 4-monooxygenase (Photinus pyralis) (UniProt P08659); experiment: qHTS assay to identify small molecule inhibitors of firefly luciferase (AID 1224835); further: nearly all actives have a fitted effect of over 25% in size; further: potency means the concentration at half of the fitted maximal effect
# Method in brief: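 Inhibition of purified Photinus luciferase is measured by luminescence. Substrate levels (D-luciferin, ATP) sit at their KM values. Each compound is tested in a concentration series.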
# [2] = biological target: Nuclear receptor subfamily 1 group I member 3 (Homo sapiens) (UniProt Q14994); experiment: qHTS assay to identify small molecule agonists of the constitutive androstane receptor (CAR) signaling pathway (AID 1224839); further: nearly all actives have a fitted effect of over 15% in size; further: potency means the concentration at half of the fitted maximal effect
# Method in brief: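 Luminescence read-out (ONE-Glo, 30 min, room temperature) from double-stable HepG2-CYP2B6-hCAR cells exposed 24 h to 15-point compound series in presence of 0.75 uM PK11195 final.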
# [3] = qHTS assay to identify small molecule antagonists of the estrogen related receptor signaling pathway with the pleiotropic PPARgamma coactivator (PGC) from Tox21 10K library (AID 1224841; call rule not given here; further: actives are mostly falling curves and most rising ones were filed inactive; nearly all actives have a fitted effect of over 50% in size; further: potency means the concentration at half of the fitted maximal effect)
# Method in brief: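 In the PGC/ERR line, DMSO solutions of test chemicals are pin-delivered to 2,000 cells/well six hours after dispensing. Following eighteen hours' incubation, One-Glo reagent is added and luminescence recorded.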
# [4] = qHTS assay to identify small molecule agonists of the estrogen related receptor signaling pathway with the pleiotropic PPARgamma coactivator (PGC) from Tox21 10K library (AID 1224842); further: nearly all actives have a fitted effect of over 15% in size; further: potency means the concentration at half of the fitted maximal effect
# Method in brief: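 Luminescence from One-Glo (30 min, room temperature) measured after PGC/ERR cells had 18 h at 37 C with pinned compound (23 nL in DMSO). Cells had been seeded at 2,000 per well and pre-incubated 6 h.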
# [5] = biological target: Thyrotropin receptor (Homo sapiens) (UniProt P16473); experiment: qHTS assay to identify small molecule agonists of the thyroid stimulating hormone receptor (TSHR) signaling pathway (AID 1224843; calls by dose curve; further: nearly all actives have a fitted effect of over 45% in size; further: potency means the concentration at half of the fitted maximal effect)
# Method in brief: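 Agonist activity read as cAMP rise via d2/cryptate HTRF competition, 1 h room-temperature detection, in HEK293 cells expressing TSHR. Fifteen-point titrations, each run in triplicate, with a 30 min room-temperature incubation beforehand.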
# [6] = qHTS assay to identify small molecule agonists of the hypoxia (HIF-1) signaling pathway - cell viability counter screen (AID 1224844; calls by dose curve; further: nearly all actives have a fitted effect of over 50% in size; further: potency means the concentration at half of the fitted maximal effect)
# Method in brief: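 Same wells as the HIF-1 reporter screen; ME-180 cells carrying HRE-bla, 17 hr treatment at 37C; CellTiter-Glo luminescence read after 30 min at room temperature.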
# [7] = qHTS assay to identify small molecule antagonists of the constitutive androstane receptor (CAR) signaling pathway - cell viability counter screen (AID 1224837); further: nearly all actives have a fitted effect of over 45% in size; further: potency means the concentration at half of the fitted maximal effect
# Method in brief: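 In quantitative HTS format, compounds at 15 concentrations were applied to HepG2 cells double-transfected with hCAR and CYP2B6-2.2kb under 50 nM CITCO stimulation; live-cell protease activity was read after 23 hr via CellTiter-Fluor.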
# [8] = biological target: Nuclear receptor subfamily 1 group I member 3 (Homo sapiens) (UniProt Q14994); experiment: qHTS assay to identify small molecule antagonists of the constitutive androstane receptor (CAR) signaling pathway (AID 1224838); further: nearly all actives have a fitted effect of over 40% in size
# Method in brief: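 CITCO-stimulated (50 nM final) HepG2 cells stably transfected with hCAR and CYP2B6-2.2kb luciferase were exposed to compounds at 15 concentrations for 24 h at 37 C/5% CO2. A luciferase reagent was added and luminescence recorded after 30 min.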
# [9] = qHTS assay to identify small molecule agonists of the constitutive androstane receptor (CAR) signaling pathway - cell viability counter screen (AID 1224836); further: nearly all actives have a fitted effect of over 45% in size; further: potency means the concentration at half of the fitted maximal effect
# Method in brief: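 Viability read-out: CellTiter-Fluor fluorescence after 23 h compound exposure at 37 C/5% CO2 in double-stable HepG2-CYP2B6-hCAR cells, with PK11195 present at 0.75 uM final; compounds tested in 15-point titration.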
# [10] = qHTS assay to identify small molecule antagonists of the estrogen related receptor signaling pathway with the pleiotropic PPARgamma coactivator (PGC) from Tox21 10K library - cell viability counter screen (AID 1224840; active means well fitted cell-killing curve with a large enough effect in the repeat runs, not every such curve was filed as active; further: nearly all actives have a fitted effect of over 40% in size; further: potency means the concentration at half of the fitted maximal effect)
# Method in brief: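 Viability counter screen, PGC/ERR cells: 17.5 h compound exposure at 37 C, CellTiter-Fluor fluorescence endpoint.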
# Luciferin 4-monooxygenase (Photinus pyralis), sequence (P08659 whole entry, looked up): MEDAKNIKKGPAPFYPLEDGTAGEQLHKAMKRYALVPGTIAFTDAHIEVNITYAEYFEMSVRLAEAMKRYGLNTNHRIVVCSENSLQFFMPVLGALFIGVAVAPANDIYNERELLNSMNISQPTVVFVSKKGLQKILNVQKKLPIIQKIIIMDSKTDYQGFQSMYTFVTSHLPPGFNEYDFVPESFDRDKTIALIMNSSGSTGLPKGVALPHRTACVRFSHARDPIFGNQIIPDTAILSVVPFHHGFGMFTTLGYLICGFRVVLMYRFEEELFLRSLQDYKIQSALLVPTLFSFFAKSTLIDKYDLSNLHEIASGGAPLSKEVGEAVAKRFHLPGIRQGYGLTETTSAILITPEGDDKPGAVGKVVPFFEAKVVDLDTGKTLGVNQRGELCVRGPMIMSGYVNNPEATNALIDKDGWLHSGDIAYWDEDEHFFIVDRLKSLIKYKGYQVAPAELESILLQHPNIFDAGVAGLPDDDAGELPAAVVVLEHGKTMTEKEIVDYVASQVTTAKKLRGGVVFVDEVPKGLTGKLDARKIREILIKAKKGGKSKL
# Thyrotropin receptor (Homo sapiens), sequence (P16473 whole entry, looked up): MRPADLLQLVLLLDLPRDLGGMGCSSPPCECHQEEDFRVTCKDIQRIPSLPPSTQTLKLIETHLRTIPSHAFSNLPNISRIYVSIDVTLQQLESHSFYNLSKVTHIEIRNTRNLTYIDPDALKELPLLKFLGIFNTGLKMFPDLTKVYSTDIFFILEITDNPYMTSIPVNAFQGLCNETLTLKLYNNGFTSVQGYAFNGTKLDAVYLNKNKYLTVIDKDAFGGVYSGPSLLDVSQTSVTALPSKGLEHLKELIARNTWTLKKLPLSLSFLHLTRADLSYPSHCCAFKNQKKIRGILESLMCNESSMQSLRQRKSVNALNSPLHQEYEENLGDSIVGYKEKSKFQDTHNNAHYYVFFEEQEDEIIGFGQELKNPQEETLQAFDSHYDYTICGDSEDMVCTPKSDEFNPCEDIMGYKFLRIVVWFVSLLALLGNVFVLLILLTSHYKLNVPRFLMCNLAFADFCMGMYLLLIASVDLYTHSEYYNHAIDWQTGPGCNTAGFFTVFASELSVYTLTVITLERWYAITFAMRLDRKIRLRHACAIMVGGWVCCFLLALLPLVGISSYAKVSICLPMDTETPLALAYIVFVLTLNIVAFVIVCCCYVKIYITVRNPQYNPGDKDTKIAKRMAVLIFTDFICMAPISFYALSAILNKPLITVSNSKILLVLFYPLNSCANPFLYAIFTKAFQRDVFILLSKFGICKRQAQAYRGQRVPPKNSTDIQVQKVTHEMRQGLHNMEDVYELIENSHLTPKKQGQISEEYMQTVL
# Nuclear receptor subfamily 1 group I member 3 (Homo sapiens), sequence (Q14994 whole entry, looked up): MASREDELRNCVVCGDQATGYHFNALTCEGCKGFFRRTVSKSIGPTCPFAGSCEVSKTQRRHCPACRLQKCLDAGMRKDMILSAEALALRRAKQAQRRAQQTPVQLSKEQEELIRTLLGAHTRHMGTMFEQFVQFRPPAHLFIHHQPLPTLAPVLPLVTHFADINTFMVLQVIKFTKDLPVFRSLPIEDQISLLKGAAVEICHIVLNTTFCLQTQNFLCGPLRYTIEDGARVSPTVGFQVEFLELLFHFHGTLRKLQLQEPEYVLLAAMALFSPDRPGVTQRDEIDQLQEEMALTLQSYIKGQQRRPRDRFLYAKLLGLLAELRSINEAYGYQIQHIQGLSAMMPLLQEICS
SMILES,Potency [1],Potency [2],Potency [3],Potency [4],Potency [5],Potency [6],Potency [7],Potency [8],Potency [9],Potency [10]
CC(C)C1CCC(Cc2ccc(Cl)cc2)C1(O)Cn1cncn1 (stereo unspecified),inactive,inactive,15.2 µM (active),inactive,48.1 µM (active),54.4 µM (active),–,–,–,–
CC(C)N1C(=O)N(c2ccccc2)CSC1=NC(C)(C)C,inactive,24.3 µM (active),–,inactive,inactive,–,inactive,inactive,–,–
CCCCOP(=O)(CCCC)OCCCC,inactive,–,–,inactive,–,inactive,–,–,inactive,inactive
COC(=O)N(C(=O)N1CO[C@@]2(C(=O)OC)Cc3cc(Cl)ccc3C2=N1)c1ccc(OC(F)(F)F)cc1,inactive,–,–,inactive,–,inactive,–,–,inactive,inactive
CSCCCN=C=S,inactive,–,inactive,inactive,inactive,–,–,–,–,inactive
CCCOCC(=Nc1ccc(Cl)cc1C(F)(F)F)n1ccnc1,inactive,48.5 µM (active),–,–,54.4 µM (active),inactive,–,inactive,–,–
Oc1c(Cl)c(Cl)cc(Cl)c1Cl,87 µM (active),inactive,53 µM (active),inactive,inactive,inactive,inactive,–,–,–
CN(C)CCc1c[nH]c2cccc(O)c12,inactive,–,–,–,–,inactive,–,–,inactive,inactive
O=[N+]([O-])c1c2ccccc2cc2ccccc12,31.3 µM (active),21.4 µM (active),inactive,–,inactive,–,–,inactive,–,inactive
C=CC(=O)OCCCCOC(=O)C=C,inactive,inactive,inactive,21.7 µM (active),–,–,61.1 µM (active),–,–,48.6 µM (active)
Oc1cc(Cl)c(Cl)c(Cl)c1,inactive,inactive,36.6 µM (active),inactive,inactive,inactive,–,–,–,–
NNC(=O)c1ccccc1,inactive,62.8 µM (active),–,–,inactive,inactive,–,–,inactive,inactive
Clc1ccc(CSC(Cn2ccnc2)c2ccc(Cl)cc2Cl)cc1 (stereo unspecified),inactive,–,–,–,–,–,–,–,inactive,29.8 µM (active)
C[C@H]1O[C@@H](O[C@H]2[C@@H](O)C[C@H](O[C@H]3[C@@H](O)C[C@H](O[C@H]4CC[C@@]5(C)[C@H](CC[C@@H]6[C@@H]5CC[C@]5(C)[C@@H](C7=CC(=O)OC7)CC[C@]65O)C4)O[C@@H]3C)O[C@@H]2C)C[C@H](O)[C@@H]1O,inactive,inactive,97.5 nM (active) and 168 nM (active),inactive,–,98.3 nM (active) and 190 nM (active),–,–,0.0975 µM (active),–
